Results published in the supplement of paper PMC6555819.

What follows are sequences tested on PPARg:RXRa (NR concentration 180 nM, RXRa partner concentration 90 nM) (assay: PBM binding z-score (relative to random genomic background probes); higher = stronger binding; sequences stand for … in GC…GCGATTGACAGCGTAGAATGAAGG).
Method in brief: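 The probes on custom Agilent 4×180K protein-binding microarrays were double-stranded, with 34-nt variable regions bearing direct-repeat seeds, single-nucleotide variants, half-site ablations and random human genomic background sequences. Incubation lasted 1 h with ligand-free nuclear receptor dimers in PBS pH 7.4, 2% milk, 0.02% Triton X-100, 1 mM DTT, 0.2 mg/mL BSA and 0.4 mg/ml salmon testes DNA. Antibodies against each partner (one per run) detected bound dimers, and fluorescence scans were regression-normalized. Binding z-scores take the random background probes as reference.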
For TGTCAAAGTTCAAAGGTAATGTAAGTATCCACAC, the PBM binding z-score was 8.55.
GCTTGTAGATCTAGGTTAAGAAAGACTAAGCTAA was tested, and the PBM binding z-score was 0.547.
Sequence TCTAGTTGGTCACGGAGGTCACATACGACGGGTA has a PBM binding z-score of 3.1.
With TGAATGAGGTTAAAGATCAGCGAACGTGGCGTCG the PBM binding z-score was 5.87.
In the case of TCTTGTACATCAATAGAGGTTAAGAAAGTGCGCT, the PBM binding z-score was 0.201.
GGAACGCGGGCAAGTTGATAGCAGAGTTTGATGG gave a PBM binding z-score of 0.256.
AGTCAAAGTTCAGGACGAGGTAACGGAAAGCACG was tested, and the PBM binding z-score was 4.45.
Sequence ACAGACAGGTGAGAGAAGGTAACTCAGCTGGACG has a PBM binding z-score of 0.832.
In the case of TCATATAGGTAAATGCTAGGGGAAAGTCCGATCT, the PBM binding z-score was 0.788.
For CCTTACGGGTCACTCCAGGTTATTGCATCGGAGT, the PBM binding z-score was 3.25.
Work on GCAGACAGGAGAAACGCAGGTAACTCAGGGTGGC yielded a PBM binding z-score of 0.376.
With CCGAGTACGTTATGGGGCATTCAGGCAACGGTGA the PBM binding z-score was 0.408.
With TCGAGTAGGCTAGTCGGGGCATTCAGCCAACATA the PBM binding z-score was -0.351.
CCAGACAGGTGAAAGGTAACTCAGTCTGGTACGC gave a PBM binding z-score of 6.06.
With CTCGAAAGGTCGGTTGAGGTGAGGATACGGATAA the PBM binding z-score was 0.677.
TTACCAAGGTGAAGGTAGTTGATCCCTCTGTAGA gave a PBM binding z-score of 0.324.
CCGACCGGGGCATAAGGTTACCATAAGCCAGCCC showed a PBM binding z-score of 1.09.
CATACAGGGTCAGCTCGGCCAGAGTAGGGACGGC showed a PBM binding z-score of 2.99.
ACTTGTTGGTCAGCTGAGGTCACACACAATTCGG showed a PBM binding z-score of 1.8.
CCTGCTAGGTAATGGTCAGCTAATCTACAGTATG gave a PBM binding z-score of -0.182.
CGTCCAGGGTCATAGGAGGTCAGTGAAGACAGAT showed a PBM binding z-score of 5.65.
Sequence CCTTACGGTTCACTCCAGGTTATAGCATCGGAGT has a PBM binding z-score of 0.562.
AGTCAGAGTTCAGGACGAGGTAACGTAAAGCACG gave a PBM binding z-score of 2.26.
TCAGACAGGCGAAGGTAACTCAGGTACGCAGTCG gave a PBM binding z-score of 0.517.
Work on CGCCCAAGGTCAGAGAGGTCAGTGAATGCCGAGT yielded a PBM binding z-score of 3.1.
GCATATAGGTAATACAAAGTGAAAGTCCGATTGT showed a PBM binding z-score of 1.12.
Work on CGAACTAGATCATCCAGGACAGTGAATACATTGA yielded a PBM binding z-score of 0.554.
Work on CTACCAAGGTGAACAAGGTGGTTGATTACTATTC yielded a PBM binding z-score of 0.492.
ACATACGGGTCAACGAGGTTATAGCACGCGTATA showed a PBM binding z-score of 5.65.
CGTCCAAGGTCAAGGTCAGTAAAAGAGACTCGAA gave a PBM binding z-score of 6.21.
With GCGACTGGGGCATCAGCAGGTAACCATAACTTAA the PBM binding z-score was 0.905.
ATATGTAGATTAGCTGGGGTCATTCAGACTAGGC was tested, and the PBM binding z-score was 1.45.
Sequence ACTAGTTGGTCAGCTGAGGTCCCACACAATTCGG has a PBM binding z-score of 0.275.
AGAGTGAGGTTATACGTAGATCAGGGAAGAAAGT gave a PBM binding z-score of 1.11.
For GCTAGCAGGCCATTTGGGGCACTCAATGACGGGC, the PBM binding z-score was 0.377.
With GCTAGTTGGTCAGGAAAAGGTCACACACCGGTCG the PBM binding z-score was 2.57.
CCGACTGGGGCATAAGGTTACCACAAGCCAGCCC was tested, and the PBM binding z-score was 2.44.
Work on ACTAGTTGGTCAGCAGAGGTCACACACAATTCGG yielded a PBM binding z-score of 3.33.
For TCTTGTAGATCAAAGGTTAAAAAAGCCGAAGCCT, the PBM binding z-score was 8.35.
Sequence CCGACTGGTGCATAAGGTTACCATAAGCCAGCCC has a PBM binding z-score of 0.64.
